Test results as given in PubChem BioAssay AID1671202 (University of Kansas High Throughput Screening Laboratory, 2021).
“And” between values parts separate entries of the source, which are not always exact repeats. Identical values can stand only once. In all, about 190,000 compounds went through this assay and about 6,900 (3.6%) were called active. Rule as the data show it: active = inhibition above about 50%; inactive = the rest. What follows is part of a selection rich in actives, with near analogues and random picks from the rest.

What follows are compounds tested against Huntingtin (Homo sapiens) (UniProt P42858) (assay: mutant huntingtin-calmodulin interaction inhibitors – biochemical, AlphaScreen, primary screen (AID 1671202;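 also: 0% = both proteins with DMSO and 100% = one protein alone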)). Conditions: AlphaScreen His-mHTT/GST-CaM binding, luminescence; at 15 µM, active compounds read high.
Huntingtin (Homo sapiens), sequence (P42858 whole entry, looked up, stated change not applied): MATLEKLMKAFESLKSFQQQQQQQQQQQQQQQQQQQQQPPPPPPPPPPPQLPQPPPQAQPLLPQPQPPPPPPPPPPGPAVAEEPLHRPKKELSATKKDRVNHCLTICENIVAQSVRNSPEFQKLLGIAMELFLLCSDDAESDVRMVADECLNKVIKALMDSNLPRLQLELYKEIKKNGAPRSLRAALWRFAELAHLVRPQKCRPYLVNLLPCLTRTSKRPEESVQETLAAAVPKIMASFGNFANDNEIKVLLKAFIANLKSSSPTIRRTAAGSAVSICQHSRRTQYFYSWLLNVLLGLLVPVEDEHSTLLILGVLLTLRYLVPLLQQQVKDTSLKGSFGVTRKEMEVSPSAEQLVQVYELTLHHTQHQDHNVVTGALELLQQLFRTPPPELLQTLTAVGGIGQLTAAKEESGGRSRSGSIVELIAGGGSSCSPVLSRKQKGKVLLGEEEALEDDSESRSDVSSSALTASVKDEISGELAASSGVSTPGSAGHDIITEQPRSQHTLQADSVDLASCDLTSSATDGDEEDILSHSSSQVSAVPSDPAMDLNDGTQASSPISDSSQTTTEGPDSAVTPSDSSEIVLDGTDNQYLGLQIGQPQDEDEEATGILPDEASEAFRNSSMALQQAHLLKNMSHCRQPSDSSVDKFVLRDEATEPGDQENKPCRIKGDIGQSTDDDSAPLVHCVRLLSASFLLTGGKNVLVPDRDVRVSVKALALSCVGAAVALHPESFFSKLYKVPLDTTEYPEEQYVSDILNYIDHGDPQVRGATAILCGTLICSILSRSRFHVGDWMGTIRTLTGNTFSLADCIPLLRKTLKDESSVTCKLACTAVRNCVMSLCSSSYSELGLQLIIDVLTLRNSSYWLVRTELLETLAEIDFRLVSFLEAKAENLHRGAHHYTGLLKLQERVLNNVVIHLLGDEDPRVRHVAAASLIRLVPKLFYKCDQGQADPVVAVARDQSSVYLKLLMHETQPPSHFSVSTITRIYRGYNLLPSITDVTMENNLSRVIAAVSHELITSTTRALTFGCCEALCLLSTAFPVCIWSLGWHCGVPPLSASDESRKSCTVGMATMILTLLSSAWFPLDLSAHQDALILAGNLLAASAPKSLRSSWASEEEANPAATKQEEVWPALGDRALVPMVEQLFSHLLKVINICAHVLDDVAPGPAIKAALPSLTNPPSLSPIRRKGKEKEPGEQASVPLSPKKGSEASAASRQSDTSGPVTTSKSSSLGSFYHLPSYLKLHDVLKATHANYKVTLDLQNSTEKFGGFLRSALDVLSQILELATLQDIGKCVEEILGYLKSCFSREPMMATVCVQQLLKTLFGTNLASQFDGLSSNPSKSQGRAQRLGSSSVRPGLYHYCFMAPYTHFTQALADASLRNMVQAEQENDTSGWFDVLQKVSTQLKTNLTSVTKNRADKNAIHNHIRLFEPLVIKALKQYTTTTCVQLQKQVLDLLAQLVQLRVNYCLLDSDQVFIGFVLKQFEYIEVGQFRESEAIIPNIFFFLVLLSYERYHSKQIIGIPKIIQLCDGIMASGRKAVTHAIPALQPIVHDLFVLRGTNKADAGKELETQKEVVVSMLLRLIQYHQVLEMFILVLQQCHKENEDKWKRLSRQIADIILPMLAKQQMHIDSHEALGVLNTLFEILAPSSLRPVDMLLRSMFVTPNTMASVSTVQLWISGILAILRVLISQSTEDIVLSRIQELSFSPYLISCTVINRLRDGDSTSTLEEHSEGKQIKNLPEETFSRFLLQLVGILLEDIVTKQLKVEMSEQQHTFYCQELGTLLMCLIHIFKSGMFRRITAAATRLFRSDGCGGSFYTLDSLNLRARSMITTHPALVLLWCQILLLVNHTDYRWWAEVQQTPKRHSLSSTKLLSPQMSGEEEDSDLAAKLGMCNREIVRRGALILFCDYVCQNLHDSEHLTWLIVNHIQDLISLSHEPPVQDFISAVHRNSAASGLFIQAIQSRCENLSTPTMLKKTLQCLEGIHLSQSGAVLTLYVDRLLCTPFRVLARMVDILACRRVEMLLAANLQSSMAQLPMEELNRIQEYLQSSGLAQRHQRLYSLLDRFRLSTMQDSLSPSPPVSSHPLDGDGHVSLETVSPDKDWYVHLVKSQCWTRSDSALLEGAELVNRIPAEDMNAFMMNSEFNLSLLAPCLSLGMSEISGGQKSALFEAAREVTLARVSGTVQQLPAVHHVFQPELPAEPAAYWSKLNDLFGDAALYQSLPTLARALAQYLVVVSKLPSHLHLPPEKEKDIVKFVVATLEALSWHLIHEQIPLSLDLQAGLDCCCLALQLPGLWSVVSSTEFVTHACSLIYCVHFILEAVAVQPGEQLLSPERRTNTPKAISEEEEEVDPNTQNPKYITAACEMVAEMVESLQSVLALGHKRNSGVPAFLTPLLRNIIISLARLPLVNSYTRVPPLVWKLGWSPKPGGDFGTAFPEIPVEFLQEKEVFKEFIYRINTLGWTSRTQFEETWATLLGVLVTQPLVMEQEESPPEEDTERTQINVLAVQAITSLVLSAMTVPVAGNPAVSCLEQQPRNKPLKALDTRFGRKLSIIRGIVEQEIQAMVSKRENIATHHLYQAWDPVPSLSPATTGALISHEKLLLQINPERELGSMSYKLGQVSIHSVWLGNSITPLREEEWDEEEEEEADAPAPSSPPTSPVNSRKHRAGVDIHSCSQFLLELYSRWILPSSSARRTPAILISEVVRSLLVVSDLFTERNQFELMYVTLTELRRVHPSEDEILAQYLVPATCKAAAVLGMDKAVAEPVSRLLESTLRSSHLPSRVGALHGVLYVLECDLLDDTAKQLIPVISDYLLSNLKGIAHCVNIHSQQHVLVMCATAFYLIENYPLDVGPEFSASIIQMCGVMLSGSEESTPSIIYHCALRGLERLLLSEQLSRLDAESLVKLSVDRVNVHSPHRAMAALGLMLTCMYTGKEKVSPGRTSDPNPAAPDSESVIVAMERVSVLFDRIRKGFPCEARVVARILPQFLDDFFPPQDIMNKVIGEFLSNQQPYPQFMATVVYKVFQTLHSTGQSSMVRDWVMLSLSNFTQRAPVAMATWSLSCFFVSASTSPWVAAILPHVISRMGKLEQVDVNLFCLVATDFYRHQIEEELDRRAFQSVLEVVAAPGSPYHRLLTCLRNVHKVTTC

| SMILES | inhibition |
| --- | --- |
| CCOc1ccc2nc(C(=O)Nc3ccc(Br)cc3)sc2c1 | -2% (inactive) |
| O=C(CSc1nccn1-c1ccccc1)Nc1ccccc1C(F)(F)F | 18% (inactive) |
| CCCNc1cc(N2CCCC(CCC(=O)N3CCN(CCC)CC3)C2)ncn1 (stereo unspecified) | 5.87% (inactive) |
| CC(C)CC(=O)N1CCc2ccccc2C1 | -9.1% (inactive) |
| COc1ccc(Nc2nc(Cl)nc(NCCN3CCOCC3)n2)c(OC)c1 | 4% (inactive) |
| CCOc1cc(C=C2C(=O)OC(C)(c3ccccc3)OC2=O)ccc1O (stereo unspecified) | 7% (inactive) |
| CCc1ccc(CNC(=O)c2c(C)sc3c(=O)n(C4CCCC4)cnc23)cc1 | -6.7% (inactive) |
| Cc1cc(O)c(CN2CCCCC2)c2c1C(=O)C(=Cc1ccncc1)O2 | 10% (inactive) |
| COc1ccc(NS(=O)(=O)c2ccc(N3C(=O)CCC3=O)cc2)c(OC)c1 | -10.9% (inactive) |
| CCN(CC)C(=O)C1CCN(c2nc3ccc(-c4ccc(OC)cc4)nc3s2)CC1 | 66.8% (active) |
| O=C(c1ccc(F)cc1)N1CCC(N2CCC(C(=O)N3CCCCC3)CC2)CC1 | -3.3% (inactive) |
| COc1ccc(-c2csc(=Nc3ccccc3)n2C)cc1 | 29% (inactive) |
| CC1C(=O)N(c2ccccc2-c2ccccc2)CCN1C(=O)C1CCCC1 (stereo unspecified) | 3.1% (inactive) |
| COCOCCn1cc(CN2CCS(=O)(=O)N(Cc3ccc(-c4cccc(N(C)C)c4)cc3)C(CC(C)C)C2=O)nn1 (stereo unspecified) | 65.8% (active) |
| CCCCS(=O)(=O)N1CCc2c(nc3cc(-c4ccccc4Cl)[nH]n3c2=O)C1 | 21.9% (inactive) |
| Cc1nc(-n2cccc2)sc1C(=O)NCc1cc(-c2ccco2)on1 | -1.3% (inactive) |
| Cc1cccc(-c2cc(C3CCN(C(=O)Cc4ccsc4)CC3)[nH]n2)c1 | 59.9% (active) |
| CCN=C1SC(C(=O)Nc2ccc(Cl)cc2)CC(=O)N1CC (stereo unspecified) | 7% (inactive) |
| CCOC1CCc2oc(-c3ccsc3)c(C#CC(C)(C)O)c21 (stereo unspecified) | 11.3% (inactive) |
| CC(C)C1N=C2c3ccccc3N=C(SCC(=O)c3ccc(O)c(O)c3)N2C1=O (stereo unspecified) | 20% (inactive) |
| O=C(c1ccc(F)cc1)N1CCC(n2nc(-c3ccsc3)ccc2=O)CC1 | 93.2% (active) |

| SMILES | inhibition |
| --- | --- |
| COCCNC(=O)c1ccc2c(c1)ncn2-c1ccc(C)c(Cl)c1 | 24% (inactive) |
| O=C(Nc1ccc(C(F)(F)F)cc1)N1CCc2[nH]cnc2C1c1ccncc1 (stereo unspecified) | 11.1% (inactive) |
| COc1ccc2c(c1)c(=O)oc1c(C)c(OCc3ccc(C(=O)O)o3)ccc12 | 4% (inactive) |
| O=C(CN1C(=O)CCC1=O)N1CCC(Oc2nc3ccc(F)cc3s2)CC1 | -3.4% (inactive) |
| CN(C)c1ccc(CN2CCc3nc(N4CCOCC4)ncc3C2)cc1 | 96.6% (active) |
| CCOC(=O)N1CCN(C(=O)C2CC(c3ccc(F)cc3)=NO2)CC1 (stereo unspecified) | 100% (active) |
| O=C(c1ccc(-c2ccsc2)nc1)N1CCCCCC1 | -6.2% (inactive) |
| CSc1nc(SC)c2c3c(sc2n1)CSC(C)(C)C3 | 2% (inactive) |
| O=C(Nc1ccc(Cn2cncn2)cc1)c1ccc(Cl)cc1 | 17.8% (inactive) |
| O=[N+]([O-])c1c(Cl)cc(Cl)c2nsnc12 | 88% (active) |
| COc1ccccc1N1CCN(C(=O)c2cn3ccc(C)cc3n2)CC1 | 0.9% (inactive) |
| N#CSc1ccc(NC(=O)c2ccc(-n3cnnn3)cc2)cc1 | 8.8% (inactive) |
| COc1ccccc1NC(=O)N1CCC2(CC1)NC(=O)c1cc(F)ccc1N2C | -0.74% (inactive) |
| CC(=O)N1CCc2cc(N3CC(C(=O)Nc4cccc(F)c4)CC3=O)ccc21 (stereo unspecified) | 90.3% (active) |
| Cc1ccc2c(c1)OCC(=O)N2Cc1nc(-c2ccc(C)c(C)c2)no1 | -15.9% (inactive) |
| CCOc1cc(CNC(=O)C2CCN(c3nnc4ccccn34)CC2)ccc1OC | 2.75% (inactive) |
| CCOCCCNC(=O)C1CCCN(c2nccc(C)n2)C1 (stereo unspecified) | -8.18% (inactive) |
| O=C(CSc1nnnn1-c1cccc2ccccc12)Nc1ccccc1Cl | -8.1% (inactive) |
| COc1ccc(-c2cc3nc4c(c(=O)n3[nH]2)CN(C(=O)c2ccccc2Cl)CC4)cc1 | 62.5% (active) |
| Cc1ccc(Nc2nc(-c3ccc(O)cc3O)cs2)nc1 | 100% (active) |
| COc1ccc(-c2nc(SCC(=O)Nc3ccc(OC(F)(F)F)cc3)[nH]c(=O)c2C#N)cc1 | 14% (inactive) |

| SMILES | inhibition |
| --- | --- |
| O=C(C1c2ccccc2Oc2ccccc21)N1CCN(c2ccc([N+](=O)[O-])cc2)CC1 | -2.2% (inactive) |
| Cc1ccc(C2=CC(c3ccc(C)cc3)n3nc(CCCO)nc3N2)cc1 (stereo unspecified) | 24% (inactive) |
| O=C1NC(=O)/C(=C\c2ccc(OCc3ccc([N+](=O)[O-])cc3)c(Br)c2)N1 | 10% (inactive) |
| Cc1ccc(C2NC(=O)c3c(sc4c3CCCC4)N2)c(O)c1 (stereo unspecified) | 78% (active) |
| CCCc1cc(=O)[nH]c(SCC(=O)Nc2cc(C(F)(F)F)ccc2Cl)n1 | -6.6% (inactive) |
| Cc1cccc2nnc(N3CCC(C(=O)Nc4ccc(Cl)cc4)CC3)n12 | 3.32% (inactive) |
| CC1CCC2(CC1)NC(=O)N(CC(=O)NCc1ccco1)C2=O (stereo unspecified) | 1.16% (inactive) |
| COc1ccc(C(=O)N2CCC(c3nc(CNC(=O)C4CCC4)cs3)CC2)cc1 | 5.04% (inactive) |
| O=C(Nc1ccccc1-c1nc2ccccc2[nH]1)c1ccccc1Cl | 45.7% (inactive) |
| O=C(CSc1ncn[nH]1)c1ccc(O)c(O)c1 | -5.2% (inactive) and -1% (inactive) |
| CC(C)(C)C(=O)NC(n1cccnc1=O)C(Cl)(Cl)Cl (stereo unspecified) | 2% (inactive) |
| Cc1ccc(CCNC(=O)c2cc3n(n2)CCCN(Cc2ccc(Cl)cc2)C3=O)cc1 | 27.7% (inactive) |
| COCC(C)(O)CNC(=O)C(=O)NCc1ccc(C)cc1 (stereo unspecified) | -17.7% (inactive) |
| COc1cc(NC(=O)c2noc3c2CCCC3)cc(OC)c1OC | 1.68% (inactive) |
| COc1ccc(OC)c(NC(=O)N2CCc3cn(CC(C)C)c4cccc(c34)C2)c1 | 69.3% (active) |
| CN(C)c1ccc(Br)c([N+](=O)[O-])c1 | 14.9% (inactive) |
| COc1cc(C=O)cc(Br)c1OCc1ccccn1 | -0.1% (inactive) |
| CCCNC(=O)c1cn(-c2ccc(C)cc2)nn1 | -7.1% (inactive) |
| CCOc1ccccc1NC(=O)N1CCC(N2CCN(Cc3ccccc3)C2=O)CC1 | 4.68% (inactive) |
